In all, about 360,000 compounds went through this assay and about 2,300 (0.64%) were called active. The sample holds actives, similar compounds and a random draw of the others, so the mix is not that of the screen. Values without a mark were called inactive.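 The calls were made as follows: active = compounds giving at least 50% protection of heart cells from peroxide-induced death in the single-dose screen, raw or plate-pattern-corrected value; inactive = the rest.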

The nature of the assay: H9c2 cardiomyocyte survival under peroxide injury – uHTS, H9c2 cells, ATPLite luminescence, primary screen (AID 588492).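 Also: 0% = DMSO wells with peroxide and 100% = DMSO wells without peroxide.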 The following applies: H9c2 cardiomyocytes, 2 h, at 20 µM, hits give high values. On the technique in general: ATP-based viability assays read luminescence as a measure of living cells.
Consider `C=CC12CN(C)[C@@H]3C4CO[C@H](C[C@H]41)[C@]1(C(=O)Nc4ccccc41)[C@@H]32` (stereo not given in full), for which the protection from H2O2 cell death was 3.5%.

Take `CCN1CCN(c2nc3c(c(=O)[nH]2)CCC3)CC1`: the protection from H2O2 cell death is 63% (active).

With `CCCCCn1c(=O)c(C(=O)NCc2ccccn2)c(O)c2ccccc21`, the protection from H2O2 cell death was 53.7% (active).

Consider `O=C(NC(c1ccc(Cl)cc1)P(=O)(Oc1ccccc1)Oc1ccccc1)OCc1ccccc1` (stereo not given), for which the protection from H2O2 cell death was 7.3%.

For `O=c1[nH]c(O)c(C=Nc2cc(F)cc(F)c2)c(=O)[nH]1`, the protection from H2O2 cell death is 6.4%.

On to `NC(=O)Cn1cc(C(=O)c2ccccc2F)c2ccccc21`, for which the protection from H2O2 cell death was 8.7%.

Regarding `CCCCn1c(=O)c(C(=O)Nc2ccccc2Cl)c(O)c2ccccc21`, the protection from H2O2 cell death is 28.7%.

In the case of `CCCCCn1c(=O)c(C(=O)NCc2ccccc2)c(O)c2ccccc21`, the protection from H2O2 cell death was 46.9%.

For `Nc1ccc([N+](=O)[O-])cc1`, the protection from H2O2 cell death is -1.6%.

In the case of `O=C(CCNS(=O)(=O)c1ccccc1)Nc1ccc(Cl)cc1C(=O)c1ccccc1`, the protection from H2O2 cell death is -9.8%.

Take `CCN1C(=O)C(=Cc2c(C)n(CC(=O)NCC3CCCO3)c3ccccc23)C(=O)N(CC)C1=S` (stereo not given): the protection from H2O2 cell death is -2.5%.

Turning to `CC1C(=O)OC2CCN3CC=C(COC(=O)C(C)(O)C1(C)O)C23` (stereo not given), the protection from H2O2 cell death is 1.6%.

Consider `CCN1CCN(C(=O)Cc2coc3cc(C)cc(C)c23)CC1`, for which the protection from H2O2 cell death is 5.6%.

In the case of `CCn1cc(CN2CCCC(C(=O)c3cccc(C(F)(F)F)c3)C2)cn1` (stereo not given), the protection from H2O2 cell death is -6.7%.

Consider `COc1ccccc1N=Nc1c(O)[nH]c(=S)[nH]c1=O`, for which the protection from H2O2 cell death is -6.6%.

`Cc1cccc(OP(=O)(Oc2cccc(C)c2)OC(c2ccccc2)C(F)(F)F)c1` (stereo not given): the protection from H2O2 cell death was -8.9%.

For `COC(=O)C1=C(c2c(C)noc2C)C[C@@H]2CC[C@H]1N2C(=O)NCc1ccc2c(c1)OCO2`, the protection from H2O2 cell death was -2.4%.

Turning to `O=C1N=c2ccccc2=C/C1=C\c1c(O)[nH]c(=S)[nH]c1=O`, the protection from H2O2 cell death is 51.8% (active).

As for `Cc1ccc2c(c1)=C/C(=C\c1c(O)[nH]c(=O)[nH]c1=O)C(=O)N=2`, the protection from H2O2 cell death was 60.8% (active).

`Fc1ccc(C2N3CCCN23)cc1` (stereo not given): the protection from H2O2 cell death is 1.5%.

The values above are taken from PubChem BioAssay AID588492 (Sanford-Burnham Center for Chemical Genomics, 2011).
